Test results published in the supplement of paper PMC9262897, “Low-cost anti-mycobacterial drug discovery using engineered E. coli” (Nature Communications, 2022).
Structures can show the parent of a compound that is named as a salt. ± gives the standard deviation of the averaged measurements.

Experiments:
Experiment in all cases: growth (OD600 after 10 h); higher = more growth (less inhibition)
[1] = system: E. coli TESEC Alr+ wild-type control; details: compound 0.1 mM; raw OD600 reference: median of DMSO wells 0.241, cell-free background 0.041
Protocol: (§1)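 TESEC Mtb Alr E. coli, or the Alr+ wild-type control, in 384-well plates with Prestwick library compounds at 0.1 mM and 1% DMSO, across arabinose induction levels of 1E3 to 1E7 nM. Growth is read as OD600 after 10 h at 37 °C in triplicate biological replicates.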

E. coli TESEC Mtb Alr [2] = details: compound 0.1 mM
Protocol: as §1

E. coli TESEC Mtb Asd = details: compound 0.1 mM
Protocol: (§2)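 TESEC E. coli strains in which the native enzyme is deleted and replaced by arabinose-inducible Mtb Asd, DapB, CysH or TrpD, each grown in its selective medium. Strains were screened against the Prestwick library at 0.1 mM and 1% DMSO in 384-well format at low and high arabinose induction. Growth is read as OD600 after 10 h in triplicate.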

E. coli TESEC Mtb DapB = details: compound 0.1 mM
Protocol: as §2

[3] = system: E. coli TESEC Alr+ wild-type control; details: compound 0.1 mM; raw OD600 reference: median of DMSO wells 0.49, cell-free background 0.052
Protocol: (§3)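 TESEC Mtb Alr E. coli (ΔaraC ΔtolC ΔentC Δalr ΔdadX, arabinose-inducible Mtb Alr) or the Alr+ wild-type control strain, grown in defined M9-fructose medium without D-alanine in 96-well plates with Prestwick library compounds at 0.1 mM and 1% DMSO. Low Alr induction is 0.1 µM arabinose and high induction is 10 mM arabinose.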

E. coli TESEC Mtb Alr [4] = details: compound 0.1 mM; remark: listed apart in the source
Protocol: as §3

[5] = arabinose 1000 nM, raw OD600 reference: median of DMSO wells 0.294, cell-free background 0.041
[6] = arabinose 10000 nM, raw OD600 reference: median of DMSO wells 0.264, cell-free background 0.041
[7] = arabinose 100000 nM, raw OD600 reference: median of DMSO wells 0.201, cell-free background 0.041
[8] = arabinose 1000000 nM, raw OD600 reference: median of DMSO wells 0.193, cell-free background 0.041
[9] = arabinose 10000000 nM, raw OD600 reference: median of DMSO wells 0.146, cell-free background 0.041
[10] = arabinose induction (level): High, raw OD600 reference: median of DMSO wells 0.331, cell-free background 0.041
[11] = arabinose induction (level): Low, raw OD600 reference: median of DMSO wells 0.417, cell-free background 0.041
[12] = arabinose induction (level): High, raw OD600 reference: median of DMSO wells […], cell-free background 0.041
[13] = arabinose induction (level): Low, raw OD600 reference: median of DMSO wells 0.227, cell-free background 0.041
[14] = arabinose 100 nM, raw OD600 reference: median of DMSO wells 0.413, cell-free background 0.052
[15] = arabinose 10000000 nM, raw OD600 reference: median of DMSO wells […], cell-free background 0.052

| SMILES | growth [1] | growth (E. coli TESEC Mtb Alr [2]; [5]) | growth (E. coli TESEC Mtb Alr [2]; [6]) | growth (E. coli TESEC Mtb Alr [2]; [7]) | growth (E. coli TESEC Mtb Alr [2]; [8]) | growth (E. coli TESEC Mtb Alr [2]; [9]) | growth (E. coli TESEC Mtb Asd; [10]) | growth (E. coli TESEC Mtb Asd; [11]) | growth (E. coli TESEC Mtb DapB; [12]) | growth (E. coli TESEC Mtb DapB; [13]) | growth [3] | growth (E. coli TESEC Mtb Alr [4]; [14]) | growth (E. coli TESEC Mtb Alr [4]; [15]) |
| --- | --- | --- | --- | --- | --- | --- | --- | --- | --- | --- | --- | --- | --- |
| CNCC[C@@H](Oc1ccccc1C)c1ccccc1 [Tomoxetine hydrochloride] | 0.216 ± 0.0098 | 0.254 ± 0.0027 | 0.272 ± 0.0044 | 0.211 ± 0.019 | 0.139 ± 0.0019 | 0.173 ± 0.0034 | 0.205 ± 0.024 | 0.294 ± 0.021 | 0.18 ± 0.0036 | 0.263 ± 0.047 | 0.441 ± 0.016 | 0.407 ± 0.0067 | 0.326 ± 0.018 |
| CC(C(=O)O)c1ccc(C(=O)c2ccccc2)s1 (stereo unspecified) [Tiaprofenic acid] | 0.22 ± 0.012 | 0.253 ± 0.021 | 0.246 ± 0.0058 | 0.201 ± 0.019 | 0.205 ± 0.0076 | 0.143 ± 0.006 | 0.386 ± 0.077 | 0.285 ± 0.099 | 0.182 ± 0.009 | 0.178 ± 0.015 | 0.502 ± 0.059 | 0.382 ± 0.02 | 0.35 ± 0.019 |
| Cc1nc2ccccn2c(=O)c1CCN1CCC(C(=O)c2ccc(F)cc2)CC1 [Pirenperone] | 0.208 ± 0.0042 | 0.272 ± 0.0064 | 0.268 ± 0.013 | 0.208 ± 0.043 | 0.178 ± 0.0069 | 0.147 ± 0.007 | 0.352 ± 0.045 | 0.395 ± 0.089 | 0.223 ± 0.0088 | 0.23 ± 0.037 | 0.469 ± 0.013 | 0.408 ± 0.011 | 0.312 ± 0.023 |
| Clc1ccccc1CN1CCc2sccc2C1 [Ticlopidine hydrochloride] | 0.0758 ± 0.011 | 0.0555 ± 0.015 | 0.0438 ± 0.0013 | 0.0705 ± 0.024 | 0.0437 ± 0.00091 | 0.0565 ± 0.0013 | 0.236 ± 0.03 | 0.323 ± 0.07 | 0.195 ± 0.0059 | 0.23 ± 0.029 | – | 0.345 ± 0.085 | 0.06587 ± 0.00038 |
| O=C1C(O)=C(O)C(=O)C(O)=C1O [Tetrahydroxy-1,4-quinone hydrate] | 0.231 ± 0.0052 | 0.29 ± 0.02 | 0.275 ± 0.0064 | 0.19 ± 0.018 | 0.1568 ± 0.0015 | 0.142 ± 0.0053 | 0.349 ± 0.089 | 0.427 ± 0.082 | 0.206 ± 0.021 | 0.226 ± 0.0024 | – | 0.399 ± 0.012 | 0.333 ± 0.0084 |
| O=C1NCCN1CCN1CCC(c2cn(-c3ccc(F)cc3)c3ccc(Cl)cc23)CC1 [Sertindole] | 0.0429 ± 0.0029 | 0.04057 ± 0.00035 | 0.04073 ± 0.00025 | 0.0409 ± 0.0004 | 0.04 ± 0.0001 | 0.0443 ± 0.0027 | 0.0531 ± 0.0039 | 0.0504 ± 0.003 | 0.102 ± 0.09 | 0.0562 ± 0.012 | 0.0474 ± 0.001 | 0.167 ± 0.2 | 0.0524 ± 0.00098 |
